Compound activity: PubChem, The Scripps Research Institute Molecular Screening Center
Shown is part of a subset that was picked to be rich in hits.
TTR transcr act: TTR transcription activation, primary screen | activation, % at 16.7 µM | SH-SY5Y TTR promoter Gaussia luciferase, luminescence; 100% = recombinant luciferase protein wells | 92,000 compounds, 1.3% hits;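 active = activation above the mean of all tested compounds plus 3 SD, cut at about 9.5% in these data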;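 note: cells exposed to compounds for one day before reading; 0% = median of all test compound wells on the plate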
HuH7 TTR inh: decreases TTR transcription in HuH7 cells in activator counter-screen. shares compounds with TTR transcr act. HuH7 TTR promoter-Gaussia luciferase reporter, luminescence. inhibition, % at 16.7 µM. 1,100 compounds, 4% hits. AID 1117279;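 active = average inhibition above the solvent-only control wells' mean plus 3 SD, cut at about 15% in these data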;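 note: 0% = cells with DMSO only and 100% = cells with inhibitor control FD; inhibitors lower well luminescence so higher value means more inhibition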
TTR act confirm: human TTR transcription activation, confirmation | shares compounds with TTR transcr act | SHSY5Y TTR promoter Gaussia luciferase, luminescence; 100% = purified Lucia enzyme wells, no cells | activation, % at 16.7 µM | 1,100 tested, under 10 active;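 active = mean activation above a set limit taken from the earlier primary screen, cut at about 11% in these data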;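 note: 0% = DMSO-treated cells and 100% = recombinant Lucia luciferase without cells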
The depositor's hits bear a star.

Results for CCOC(=O)CN1NC2(CCCCCC2)NC1=S ?
TTR transcr act: 0

How did CN1CCN(S(=O)(=O)c2cccc(C(=O)N(Cc3nnc(-c4ccccc4Cl)o3)C3CC3)c2)CC1 do in these assays?
TTR transcr act: 3

How did Oc1ccccc1N1CCN(c2nnnn2-c2ccccc2)CC1 do in these assays?
TTR transcr act: 0

How did C[C@H]1[C@@H](OC(=O)NCc2ccc(Cl)c(Cl)c2)CC[C@@]23CCCN2C(=O)CCC[C@@H]13 do in these assays?
TTR transcr act: -1

Results for COc1ccc(CCC(=O)N2CCN(C3CCCCC3)CC2)cc1 ?
TTR transcr act: 14*; HuH7 TTR inh: -14; TTR act confirm: 0

Results for CCCCCCNC(=O)c1c(N)[nH]c(C(=O)c2ccccc2)c1-c1ccc(O)cc1 ?
TTR transcr act: -3

How did COc1ccc(SCCN2CC[C@@H](C(C)(C)C)CCC2=O)cc1 do in these assays?
TTR transcr act: -1

Results for COc1cccc(CSc2nc3cc4c(cc3cc2C)OCCO4)c1 ?
TTR transcr act: 18*; HuH7 TTR inh: -11; TTR act confirm: 0

What do the screens show for `NC(=O)C1CCN(c2nc(-c3ccc(Oc4ccccc4)cc3)cs2)CC1`?
TTR transcr act: -2

How did COc1cc(CNCC(O)c2ccccc2)ccc1OCc1ccc(Cl)nc1 (configuration not stated) do in these assays?
TTR transcr act: 11*; HuH7 TTR inh: -9; TTR act confirm: 3

Results for N#C/C(=C\c1ccc[nH]1)C(=O)NCC1CCCO1 (configuration not stated) ?
TTR transcr act: 11*; HuH7 TTR inh: -8; TTR act confirm: 0

What do the screens show for `CCN1CCN(Cc2ccc(NC(=O)c3ccc(C)c(NC(=O)c4nccn4C)c3)cc2C(F)(F)F)CC1`?
TTR transcr act: 11*; HuH7 TTR inh: -15; TTR act confirm: 0

Results for CC(C)c1ccc(NC2CCCN(C(=O)c3cccs3)C2)cc1 (configuration not stated) ?
TTR transcr act: 11*; HuH7 TTR inh: -5; TTR act confirm: -1

How did COc1ccc(C2C(C(=O)O)c3ccccc3C(=O)N2C)cc1Br (configuration not stated) do in these assays?
TTR transcr act: 11*; HuH7 TTR inh: -5; TTR act confirm: 0

Results for O=C(c1ccccc1)C1CC=CCC1C(=O)c1ccccc1 (configuration not stated) ?
TTR transcr act: 0

Results for CCOC(=O)c1cnc(-c2ccccc2)nc1N1CCOCC1 ?
TTR transcr act: -1

What do the screens show for `O=C(NCCc1nc2ccccc2n1CCOc1ccc2cccnc2c1)C1CCCCC1`?
TTR transcr act: 0

What do the screens show for `FC(F)(F)Oc1ccc(Cn2ccc3ccc(-c4ccc5ccn(Cc6ccccc6)c5c4)cc32)cc1`?
TTR transcr act: -1

What do the screens show for `Cc1cc(C)cc(C(=O)N2CCC(CCC(=O)NC3CC3)CC2)c1`?
TTR transcr act: 0

What do the screens show for `O=C(CC(=O)c1ccccc1)Nc1cc([N+](=O)[O-])ccc1Cl`?
TTR transcr act: 3

How did C#CCNC(=O)C[C@@H]1C(=O)N(CCc2ccc(Cl)cc2)C2=CCCCC[C@]21C(=O)OC do in these assays?
TTR transcr act: 1

What do the screens show for `CC(=O)c1csc(-c2ccccc2)n1`?
TTR transcr act: -1

How did COc1ccc(OCC(=O)OCC(=O)NC2CC2)cc1 do in these assays?
TTR transcr act: 1

Results for CCCS(=O)(=O)C/C(N)=N/OC(=O)c1ccc(Cl)cc1 ?
TTR transcr act: -1

What do the screens show for `COC(=O)c1ccc(COC(=O)c2cccnc2Cl)cc1`?
TTR transcr act: -1

What do the screens show for `C[C@H]1[C@H](NC(=O)c2ccc(Cl)c(Cl)c2)CC[C@@]23CCCN2C(=O)CCC[C@@H]13`?
TTR transcr act: 0

How did CCC(C)[C@H](NC(=O)[C@@H]1CSC2c3ccccc3C(=O)N21)C(=O)NC1CCCC1 (some centres not stated) do in these assays?
TTR transcr act: -1

How did Cc1cc(C(=O)N/N=C/c2cccc(OC(=O)c3cccc(Br)c3)c2)n[nH]1 do in these assays?
TTR transcr act: -2

Results for COc1ccc(NC(=O)c2sccc2C)c([N+](=O)[O-])c1 ?
TTR transcr act: 4

Results for O=C(COC(=O)c1cc[n+]([O-])cc1)Nc1ccc(F)c([N+](=O)[O-])c1 ?
TTR transcr act: 0

How did CCOC(=O)c1c(-c2ccccc2)oc2ccc(O)c(CN3CCOCC3)c12 do in these assays?
TTR transcr act: -4

What do the screens show for `COc1cc(C(=O)N2CCN(C(=O)c3ccco3)CC2)cc(OC)c1OC`?
TTR transcr act: -3

Results for O=C(NC(=O)c1ccccc1F)OCc1ccc(Cl)cc1Cl ?
TTR transcr act: 20*; HuH7 TTR inh: -14; TTR act confirm: 1
